# The campaign covered roughly 52,000 compounds. About 1,700 (3.3%) were called active. For the sample, actives were picked, then their nearest neighbours and some compounds at random. Values without a mark were called inactive. No stated cut-off is given here; in the data, active means survival mostly below about 52% (no sharp cut-off); inactive means mostly above about 56%.
# Tested on: Wild type
# Test: S. aureus survival, RN4220 and DeltatarO strains – OD600, teichoic acid synthesis inhibitors, primary screen (AID 463173)
# Conditions: S. aureus RN4220 wild type/DeltatarO growth, OD600, 18 h, hits give low values, screened at 18.75 µg/mL (by protocol)
row,Structure (SMILES),survival
1,COc1cccc(NC(=O)N(Cc2nc3ccccc3c(=O)[nH]2)C2CCCCC2)c1,122%
2,COc1ccc2c(CNCCc3cccs3)c(C(=O)O)n(Cc3ccc(F)cc3Cl)c2c1,115%
3,Clc1cccc(-c2noc3ncnc(NC4CCCCC4)c23)c1,79%
4,Cn1cc(S(=O)(=O)N2CCCCC2)cc1C(=O)NCc1ccc(Cl)cc1,88%
5,Cc1cc(C)cc(N2CC(c3nc(-c4cccc(Cl)c4)no3)CC2=O)c1 (stereo not drawn),32%
6,Cc1ccc(C)c(NC(=O)CCc2nc(-c3ccc(C(C)(C)C)cc3)no2)c1,109%
7,CC(C)C(=O)Nc1ccc2nc(SCCOc3ccccc3)sc2c1,93%
8,CCOC(=O)Cn1c(=N)n(Cc2ccc(C(C)(C)C)cc2)c2ccccc21,95%
9,CCN(CC)CCCNC(=O)c1c(C)oc2ncnc(N3CCOCC3)c12,136%
10,CCN1c2ccccc2-c2nc(SCC(=O)Nc3cc(OC)cc(OC)c3)ncc2S1(=O)=O,32%
11,CCOC(=O)c1cnc2c(C)cc(C)cc2c1Nc1ccc(OCc2ccccc2)cc1,11% (active)
12,COC(=O)c1ccccc1NC(=O)CSc1nnc2cc(C)c3cc(C)cc(C)c3n12,72%
13,Cc1ccc(C)c(S(=O)(=O)n2nnc3ccccc32)c1,104%
14,CCOC(=O)c1ccc(NC(=O)CCCn2c(=O)c3cccn3c3ccccc32)cc1,78%
15,COC(=O)COc1ccc(S(=O)(=O)N2CCCCC2)cc1C,117%
16,COc1ccccc1CNC(=O)CCC1N=C2c3ccccc3N=C(SCc3ccc(C)cc3)N2C1=O (stereo not drawn),118%
17,CCOC(=O)c1ccc(Nc2nc(C)cc(C)n2)cc1,87%
18,CCOc1ccc(C2C(=O)N(C3CCCCC3)CC(=O)N2CCc2ccccc2)cc1OC (stereo not drawn),117%
19,COc1ccc(CNC(=O)CCC2N=C3c4ccccc4N=C(SCc4ccc(F)cc4)N3C2=O)cc1 (stereo not drawn),82%
20,CC1(C)CC(=O)c2cc(-c3nc(-c4ccc(Cl)cc4)cs3)c(=O)n(-c3ccc(Cl)cc3)c2C1,67%
21,CCn1c(C(=O)N2CCC(C(=O)N3CCN(c4ccc(OC)cc4)CC3)CC2)cc2sccc21,62%
22,Cc1ccc(S(=O)(=O)NCC(c2ccc(N(C)C)cc2)N2CCc3ccccc32)cc1 (stereo not drawn),-2% (active)
23,O=C(NCc1ccccc1)c1nc(S(=O)(=O)Cc2ccccc2)ncc1Cl,42%
24,COc1cc(NC(=O)Cc2c(C(=O)O)c(C)cn2C)cc(OC)c1,99%

row,Structure (SMILES),survival
1,Cc1nnc(NC(=O)CCCN2C(=O)/C(=C/c3cccs3)SC2=S)s1,107%
2,Cc1cccc(NC(=O)c2ccccc2)n1,107%
3,Cc1c(C(=O)NCc2ccccc2Cl)sc2nc[nH]c(=O)c12,82%
4,CCOC(=O)c1c(SCC(=O)Nc2nc3ccc(C)cc3s2)nc(=O)[nH]c1C,81%
5,CCOc1ccccc1NC(=O)N1CCC(N2CCN(Cc3ccccc3)C(=O)C2=O)CC1,68%
6,Cc1cc(C)cc(NC(=O)CN2C(=O)c3ccccc3Sc3ccc(C(=O)N4CCOCC4)cc32)c1,69%
7,COc1ccc(-c2cc(C(F)(F)F)nc(SCC(=O)N3CCCCC3C)n2)cc1OC (stereo not drawn),69%
8,Cc1nn(C(=O)COc2ccccc2)c(C)c1Sc1ccccc1,94%
9,CC1CCCN(CCCNC(=O)c2cc(Sc3ccc(F)cc3)nc3ccccc23)C1 (stereo not drawn),14% (active)
10,CCCCOc1ccc(CN2C(=O)C(=O)c3cc(Br)cc(C)c32)cc1OC,59%
11,NC(=O)CSc1nnc(C2CC2)n1Cc1ccccc1,93%
12,Cn1c(=O)c2c(-c3ccccc3)n3c(c2n(C)c1=O)C(c1cc(Cl)ccc1O)Nc1ccccc1-3 (stereo not drawn),-9% (active)
13,O=c1c2[nH]c3ccccc3c2nc(SCc2cccc(F)c2)n1-c1ccccc1,53%
14,CCCCCn1c(CNC(=O)c2ccc(F)cc2)nc2ccccc21,90%
15,O=C(c1ccco1)c1cn(CCOc2ccc(Cl)cc2)c2ccccc12,68%
16,COc1ccc(OC)c(CNC(=O)Cc2ccc(NC(=O)N3CCSc4ncccc43)cc2)c1,64%
17,Cc1ccc(-n2ncc(C(=O)NCc3ccccc3C)c2-n2cccc2)cc1,88%
18,CCOc1ccccc1NC(=O)CSc1c(C)cnc2c1c(=O)n(C)c(=O)n2C,67%
19,O=S(=O)(Nc1nc2n(n1)C(c1ccc(F)cc1)C=C(c1ccccc1)N2)c1ccccc1 (stereo not drawn),74%
20,CCc1ccc(NS(=O)(=O)c2ccc3[nH]cc(C(=O)NC4CCCC4)c(=O)c3c2)cc1,9% (active)
21,CCCCC(=O)Nc1ccc(OCc2cc(=O)n3c(C)csc3n2)cc1,87%
22,COc1cccc(CNC(=O)c2cc(-c3ccc(Cl)cc3)n[nH]2)c1,136%
23,O=C(CCn1c(=O)c2ccccc2n(Cc2cccc(Cl)c2)c1=O)NCCc1ccccc1,74%
24,COc1ccc(NC(=O)c2cc3c(=O)n(Cc4cccnc4)ccc3nc2C)cc1Cl,124%

row,Structure (SMILES),survival
1,COc1ccc(C2C(C(N)=O)=C(C)Nc3nc(SCc4ccccc4Cl)nn32)cc1OC (stereo not drawn),143%
2,Cc1ccc(NC(=O)CCC(=O)N2Cc3ccccc3Oc3ncccc32)cc1F,82%
3,CCCC(=O)N(c1ccc2oc3c(c2c1)CCCC3)S(=O)(=O)c1ccc(CC)cc1,67%
4,CN1CCN(C(c2ccccc2Cl)c2sc3nc(-c4ccco4)nn3c2O)CC1 (stereo not drawn),129%
5,Fc1ccc(Nc2nc3nonc3nc2Nc2cccc(C(F)(F)F)c2)cc1,-1% (active)
6,COC(=O)C(NC(=O)CCc1c(C)nc2cc(-c3cccc(F)c3)nn2c1C)C(C)C (stereo not drawn),80%
7,Nc1cccc(Cl)c1N1CCOCC1,110%
8,Cc1ccc(OCc2nc3ccccc3n2CCOc2ccc(Cl)cc2)cc1,26% (active)
9,CC(C)Oc1ccc(CNC(=O)c2cccc(NC(=O)N3CCSc4ncccc43)c2)cc1,79%
10,COc1ccc(-c2noc(-c3cccc(OC)c3OC)n2)cc1,-3% (active)
11,Cc1ccc(CNC(=O)CSc2nc3ccccc3nc2Cc2ccc(C)cc2)cc1,78%
12,COCCNC(=O)C(=O)NCC(c1ccc2c(c1)OCO2)N1CCOCC1 (stereo not drawn),-3% (active)
13,Cc1ccc(OCC(=O)Nc2ccc(OCc3cc(=O)n4cccc(C)c4n3)cc2)cc1C,-6% (active)
14,COc1ccc(C2C(C(N)=O)=C(C)Nc3nc(CCCO)nn32)c(OC)c1 (stereo not drawn),62%
15,O=C1C2=C(Nc3ncnn3C2c2ccccc2)c2ccccc21 (stereo not drawn),114%
16,Cc1ccc(Cl)cc1N1CCN(C(=O)C2CCN(Cc3nc(-c4cccc(Cl)c4)oc3C)CC2)CC1,-4% (active)
17,CC(C)NC(=O)C1CCCN(c2ncnc3c2nc2n3CCCCC2)C1 (stereo not drawn),73%
18,Cc1cc(NS(=O)(=O)c2ccc3nc(-c4ccccc4)[nH]c3c2)ccc1Br,-4% (active)
19,CC(=O)c1cc2c(cc1N/C(=N/S(=O)(=O)c1ccc(C)cc1)c1ccc(F)cc1)OCO2,82%
20,O=S(=O)(c1ccccc1)c1nc(-c2ccc(Cl)cc2Cl)oc1N1CCCCC1,57%
21,CCc1ccc(C2c3c(-c4ccccc4O)n[nH]c3C(=O)N2Cc2cccnc2)cc1 (stereo not drawn),71%
22,Cc1cccc(-c2noc(CN(C(=O)c3ccc(C)c(C)c3)C(C)C)n2)c1,0% (active)
23,CCN1CCC(N(Cc2ccc(F)cc2)C(=O)Nc2ccc(C)c(F)c2)CC1,87%
24,COc1ccc(-n2c(=O)c3ccccc3n(Cc3cccc(C)c3)c2=O)cc1,75%

row,Structure (SMILES),survival
1,CCN(CC)C(=O)c1sc2c(c1C)c(=O)n(-c1ccc(C)c(C)c1)c(=O)n2Cc1cc(=O)n2c(C)cccc2n1,22%
2,O=C(O)CC(C(=O)O)c1cn(Cc2ccccc2)c2ccccc12 (stereo not drawn),105%
3,Cc1c2cnn(CC(=O)O)c(=O)c2c(C)n1Cc1cccc(Cl)c1,80%
4,O=C(CCn1ccc2cc(S(=O)(=O)N3CCCC3)ccc21)NCc1ccccc1Cl,14% (active)
5,Cc1ccc(-n2nc(C)c3nc(CCC(=O)Nc4ccc(F)cc4)c(=O)n(C)c32)cc1,80%
6,O=C(Nc1ccc2nc3n(c(=O)c2c1)CCCCC3)C(=O)Nc1ccccc1F,69%
7,Cc1ccc(C)n1-c1cccc2cccnc12,103%
8,Cc1ccc(-c2nc(CS(=O)CC(=O)N3CCN(c4ccccc4)CC3)c(C)o2)cc1 (stereo not drawn),88%
9,O=C(CSc1nnc(-c2ccccc2F)o1)Nc1cccc(C(F)(F)F)c1,60%
10,COc1cccc(-c2nn(C)c3sc(C(=O)N4CCN(c5cccc(C)c5)C(C)C4)cc23)c1 (stereo not drawn),72%
11,CN(C)CCNC(=O)c1ccc2c(c1)N(Cc1c(F)cccc1Cl)C(=O)c1ccccc1S2,105%
12,O=C(NCCCN1CCN(c2ccccc2F)CC1)c1cc2c(s1)-c1ccccc1OC2,11% (active)
13,CCN(c1ccccc1)S(=O)(=O)c1cc(C(=O)Nc2ccc(Br)cc2)ccc1F,1% (active)
14,O=S(=O)(c1ccccc1)c1nc(-c2ccc(F)cc2)oc1NCc1ccccc1,84%
15,CNC(=O)CSc1ncnc2sc3c(c12)CCCC3,104%
16,Cc1cc(C)c(Cn2c3ccccc3c3cnn(CC(=O)NC4CCCCCC4)c(=O)c32)c(C)c1,127%
17,CCN(CC)C(=O)Cn1c(=O)sc2ccccc21,105%
18,COc1ccccc1CCNC(=O)C1CCN(c2nc3ccccc3nc2C(F)(F)F)CC1,121%
19,Cc1ccc2cccc(NC(=O)c3cccc4c(Cl)cccc34)c2n1,69%
20,CN(C)c1ccc(N/C=C(\C#N)c2nc3ccccc3[nH]2)cc1,118%
21,COc1cc(NC(=O)C(CC(C)C)NS(=O)(=O)c2ccc3c(c2)oc(=O)n3C)c(C(=O)O)cc1OC (stereo not drawn),124%

# — PubChem BioAssay AID463173 (ICCB-Longwood Screening Facility, Harvard Medical School, 2010)
